# Source: PubChem BioAssay (Broad Institute)
# MITF TRPM1 inh – inhibitors of MITF-driven TRPM1 promoter in melanoma cells. inhibition, % at 12.5 µM. AID 488899. SK-MEL-5 TRPM1 promoter luciferase, 24 h. 0.83% of 330,000 active;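 active = mean inhibition across replicates of 60% or more, whatever share of single replicates reaches that level; inconclusive = some that reach 60%, reason not given; inactive = mean inhibition across replicates below 60%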
# EWS-Fli block – inhibitors of EWS/Fli oncoprotein transcriptional activity. A673 NR0B1-luciferase reporter, viability-normalised. inhibition, % at 12.6 µM. 0.67% of 350,000 active;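 active = mean inhibition of at least 50% after viability correction, with every replicate also passing that limit; inconclusive = mean reaches 50% but only one of two replicates passes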;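 note: firefly luciferase signal divided by Alamar Blue viability fluorescence both relative to DMSO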
# PAX8 inh HTS – lowers PAX8-driven luciferase in RMG-I cells | inhibition, % at 12.6 µM | AID 652154 | 1.2% of 360,000 active | RMG-I TPO-luciferase reporter, SteadyGlo, 24 h;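 active = mean replicate inhibition at least 60% with every replicate also reaching 60%; inconclusive = only one of the two criteria is met; inactive = mean below 60% and not all replicates reaching 60%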;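 note: luciferase light reporting Pax8 driven TPO promoter activity; plate controls were median of neutral control wells for no effect and mitoxantrone controls for full effect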
# esBAF inh – inhibitors of esBAF chromatin remodeling in mouse ES cells; reporter increase, % at 12.5 µM; Bmi1-luciferase knock-in reporter, 24 h; 100% = twice the neutral-well signal; AID 602393; 2% of 350,000 active; in the data active = activation above about 40%; inconclusive = no clear call, values can overlap the other calls;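 note: 0% = median of the plate's neutral control wells and 100% = double that signal; a rise in the Bmi1 reporter signal indicates esBAF inhibition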
# MITF act – increases MITF-driven TRPM1 promoter luciferase signal; SK-MEL-5 TRPM1-promoter luciferase, 24 h; % of positive control, neutral wells = 0; activation, % at 12.5 µM; 0.75% of 300,000 active;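 active = mean activation of at least 80% with every replicate also reaching 80%; inconclusive = mean reaches 80% but some replicate falls short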;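 note: 0% = neutral control wells and 100% = parthenolide positive control wells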
# Wnt bcat act – activates Wnt/beta-catenin signaling in a reporter cell assay. activator, plate reader. activation, % at 9.35 µM. 1.2% of 300,000 active; in the data active = activation above about 30%, passing the limit was not always enough; inconclusive = no clear call, values can overlap the other calls;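 note: 0% = neutral control wells and 100% = positive control wells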
# Starred values were filed as active, the others as inactive; ? = inconclusive; · = not tested or not shown. A selection: hits, their analogues and other compounds. The true share with any hit is near 4%.
SMILES,MITF TRPM1 inh,EWS-Fli block,PAX8 inh HTS,esBAF inh,MITF act,Wnt bcat act
O=C(COc1ccccc1C(=O)c1cnn(-c2ccccc2)c1)Nc1ccc2ccccc2c1,-108.0,-54.2,-132.9,82.3*,113.6*,7.4
c1ccc(Nc2nc(-c3cccs3)cs2)nc1,-14.1,·,·,-33.3,·,-2.6
O=C(NC(=S)Nc1cccc(S(=O)(=O)NC2=NCCC2)c1)c1cc(-c2ccco2)nc2ccccc12,50.2,57.2*,28.0,-4.8,-47.5,-8.5
CCC(N=c1cc(-c2ccc(OC)cc2)oc2ccc(C)cc12)C(=O)O (stereo not drawn),-45.2,·,-95.2,·,53.4,47.4*
CCC(=O)N(C)C[C@@H]1Oc2cc(C#CC3(O)CCCC3)ccc2S(=O)(=O)N([C@H](C)CO)C[C@H]1C,·,5.3,·,-2.1,·,·
COc1ccc(NC(=O)N2CC[C@@H]3[C@H]2c2cc(-c4ccc(F)cc4)ccc2N(C)[C@H]3CO)cc1,·,-5.9,71.0*,0.4,·,·
COc1ccc(-c2ccc3c(=O)cc(-c4ccsc4)oc3c2)cn1,-28.3,0.0,-31.4,6.9,32.8,-1.6
Cc1ccc(S(=O)(=O)N[C@@H]2C=C[C@H](CC(=O)NCCN3CCCCC3)O[C@H]2CO)cc1,·,-3.5,-8.2,-4.6,·,·
CC(=O)N1CC2(C1)[C@@H](c1ccc(-c3ccc(F)cc3)cc1)[C@@H](CO)N2C(C)=O,·,3.6,1.2,·,·,·
COc1ccc(Cl)cc1-c1cc(C(=O)NCC2CCCCC2)[nH]n1,·,4.5,-6.4,-8.2,·,-1.9
Cc1ccc(NC(=O)C(=O)NCC2CCCN2S(=O)(=O)c2cccs2)cc1 (stereo not drawn),-3.2,-3.0,-5.4,7.3,6.5,-0.9
COc1ccc(C(=O)N2CCN(c3ncnc4c(-c5ccccc5)nsc34)CC2)cc1,8.3,·,-18.9,4.7,·,-0.4
O=C(Cc1ccccn1)N1CC(=O)N2[C@H](CO)[C@H](c3ccc(C#CC4CCCC4)cc3)[C@@H]2C1,·,5.9,·,·,·,·
C[C@@H]1CN([C@@H](C)CO)C(=O)c2cc(C#CCN(C)C)cnc2O[C@@H]1CN(C)Cc1ccncc1,·,-12.1,·,-1.9,·,·
Cc1cccc(-c2nc(C#N)c(NC3CCCCC3)o2)c1,-101.0,·,·,61.5*,100.0*,·
Cc1ccc(S(=O)(=O)N(C)C[C@@H]2Oc3ccc(NC(=O)CCC(F)(F)F)cc3CC(=O)N([C@@H](C)CO)C[C@@H]2C)cc1,42.6,66.1*,12.4,-11.1,-40.5,-7.5
O=C(N/N=C/c1ccc(F)cc1)c1c(O)c2ccccc2[nH]c1=O,62.6*,-9.1,-10.1,·,-60.4,-0.5
CO[C@H]1CN(C)C(=O)c2cc(NC(=O)NC(C)C)ccc2OC[C@H](C)N(C(=O)C2CCC2)C[C@@H]1C,·,-3.9,-11.7,-4.8,·,·
COc1ccc(N2CCN(C(=O)c3[nH]c(C(F)(F)F)nc3-c3ccccc3)CC2)cc1,·,-8.5,8.4,0.0,·,-2.9
COc1cc(SC)ccc1C(=O)Nc1cccc(C)n1,-100.7,-46.0,-213.4,45.0*,101.0*,19.4
O=C(Nc1ccc(N2CCN(C(=O)c3ccc(Cl)cc3)CC2)cc1)c1ccc([N+](=O)[O-])o1,90.1*,66.7*,49.4,·,-88.4,-0.5
COc1ccccc1C(=O)Nc1ccc(N2CCN(S(C)(=O)=O)CC2)cc1,-24.4,·,·,43.6*,·,·
COc1cc(/C=N/NC(=O)C(=O)Nc2ccccn2)ccc1O,-10.0,·,9.6,·,4.7,2.2
Cc1ccc(S(=O)(=O)N(C)C[C@H]2Oc3ccc(NC(=O)CCC(F)(F)F)cc3CC(=O)N([C@H](C)CO)C[C@@H]2C)cc1,·,3.9,-2.7,-6.0,·,·
Fc1cccc(Cl)c1/C=C/c1cnc2ccccc2n1,2.9,81.7*,-5.2,-59.5,-4.1,11.7
SMILES,MITF TRPM1 inh,EWS-Fli block,PAX8 inh HTS,esBAF inh,MITF act,Wnt bcat act
CO[C@@H]1CN(C)C(=O)c2ccc(NC(=O)NC3CCCCC3)cc2OC[C@@H](C)N(CCc2ccccc2)C[C@H]1C,·,7.4,65.6*,14.4,·,·
Cc1ccnc(NC(=O)CCC2CCCCC2)c1,-44.4,·,-197.1,48.9*,·,8.8
CNc1cc(CSc2ccc(Cl)cc2)nc(C)n1,-77.8,-107.6,49.1,51.6*,80.0,9.9
CCOC(=O)N1C/C(=C\c2ccccc2)C(=O)/C(=C/c2ccccc2)C1,104.3*,46.5,9.7,-15.0,-103.9,-0.3
CCCCC[n+]1ccn(C2=C([O-])c3ccccc3C(=O)/C2=N\S(=O)(=O)c2ccccc2)c1,94.3*,·,52.2,-0.5,-93.8,-6.8
CC(C)(C)c1ccc(C(=O)Nc2cccc([N+](=O)[O-])c2)cc1,-99.0,·,-87.1,·,87.8*,·
NC(=O)COC(=O)c1cc(=O)[nH]c2ccccc12,5.6,-0.8,-16.6,-3.5,-6.5,-1.3
C/C=C/c1cnc2c(c1)C(=O)N([C@@H](C)CO)C[C@H](C)[C@@H](CN(C)C(=O)Cc1ccccn1)O2,·,1.8,-5.5,6.6,·,·
O=C(Nc1nccs1)c1ccc(COc2ccc(Cl)cc2)o1,-18.0,·,·,·,16.9,·
COc1ccc(C(=O)Cc2cc3ccccc3oc2=O)cc1,-124.1,-113.6,-102.8,56.0*,121.2*,10.4
C/C(=N\OCc1ccc(C#N)cc1)c1ccccc1,-87.3,-140.7,-126.1,·,88.3*,0.1
COc1ccc(NC(=S)N(CCCN2CCOCC2)Cc2ccccn2)cc1,3.2,4.2,10.7,-2.0,-8.1,-1.6
Cc1ccc(S(=O)(=O)N(C)C[C@@H]2OCCCC[C@H](C)Oc3ccc(N(C)C)cc3C(=O)N([C@H](C)CO)C[C@@H]2C)cc1,·,-3.1,-21.5,7.5,·,·
CC(C)(C)c1cc[n+](C2=C([O-])c3ccccc3C(=O)/C2=N\S(=O)(=O)c2ccccc2)cc1,·,3.2,16.5,·,·,1.3
CC(=O)Nc1cccc(C)c1,-2.1,-2.2,·,3.5,1.5,3.5
O=C(/C=C/c1ccccc1Cl)Nc1cccnc1,-28.8,-34.2,-167.1,8.9,33.7,0.2
CSc1ccc(/C=N/NC(=O)c2cc(O)cc(O)c2)cc1,-29.0,·,-45.4,1.0,36.1,34.5*
CCC(=O)NC(c1cccs1)c1ccc2cccnc2c1O (stereo not drawn),76.2*,16.4,66.3*,·,-76.2,0.0
C[C@@H]1CN([C@@H](C)CO)S(=O)(=O)c2ccc(-c3cccnc3)cc2O[C@@H]1CN(C)C(=O)CC1CC1,·,6.3,·,-10.0,·,·
COc1ccc(S(=O)(=O)Nc2ccc3c(c2)C(=O)N([C@@H](C)CO)C[C@@H](C)[C@@H](CN(C)C(=O)Nc2cccc4ccccc24)OCCCC[C@H](C)O3)cc1,·,0.3,23.2,3.0,·,·
COc1ccc(-c2nc(-c3ccncc3)no2)cc1,-62.0,15.3,-147.2,-12.2,60.0,27.8
Cc1nc(-c2ccc(NC(=O)c3ccco3)cc2)cs1,73.4*,83.6*,87.5*,-77.3,-69.6,-9.4
Cc1ccc(-c2ccc(CCC(=O)O)n2-c2ccc(O)cc2)cc1,0.4,·,·,-4.0,0.5,·
COc1ccc2c3c([nH]c2c1)[C@@H](CO)N(C(=O)c1ccccc1)CC31CCN(C)CC1,·,0.5,·,·,·,·
COC(=O)c1ccc(CN2C(=O)NC3(CCCCC3)C2=O)cc1,-42.9,7.4,-107.3,72.5*,49.8,17.2
O=C(NCCc1ccccc1)c1ccc(Cl)nc1,-55.0,·,-143.2,-7.1,58.9,38.7*
COc1cc(C2Nc3cc(Cl)c(S(N)(=O)=O)cc3S(=O)(=O)N2)cc(OC)c1OC (stereo not drawn),9.2,·,·,-0.9,-8.2,·
CCn1cnc2sc(-c3ccccc3)cc2c1=O,-40.2,·,·,48.7*,45.0,19.4
COc1ccccc1NC(=O)c1cnc(SCC(=O)NCC2CCCO2)n(C)c1=O (stereo not drawn),68.1*,11.1,3.0,1.4,-67.9,32.3*
